PubChem BioAssay (EPA / NIEHS)
Values joined by “and” are separate entries in the source; they are usually repeats but may differ in a detail not shown here. Identical values can stand only once. Inconclusive results are not listed. Active and inactive are the calls of the source. The calls were made as follows, unless noted: active = hit-call score of the fitted dose curve at least 0.9, where 1 is the maximum; inconclusive = response in the unintended direction; inactive = score below 0.9.

Columns and labels:
[1] = molecular target: Cellular tumor antigen p53 (Homo sapiens) (UniProt P04637); experiment: TOX21_p53_BLA_p2_ratio: Tox21 HCT-116 p53 Agonism Beta-lactamase Assay, Ratio, Phase 2 (AID 2283592)
Procedure, shortened: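 An inducible beta-lactamase reporter in HCT116 cells signals p53 pathway activation. After 16 h chemical exposure at 37C, cells load CCF4-AM substrate for 2 h at room temperature; activity is the cleaved/uncleaved emission ratio relative to DMSO.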

[2] = molecular target: Cellular tumor antigen p53 (Homo sapiens) (UniProt P04637); experiment: TOX21_p53_BLA_p3_ratio: Tox21 HCT-116 p53 Agonism Beta-lactamase Assay, Ratio, Phase 3 (AID 2283596)
Procedure, shortened: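 HCT116 p53-bla cells (4000/well) given compound in DMSO (217-fold dilution) after 5 h, incubated 16 h at 37C. CCF4-AM substrate 2 h at room temperature; 460/530 nm emission ratio, gain fitted against DMSO.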

[3] = molecular target: Cellular tumor antigen p53 (Homo sapiens) (UniProt P04637); experiment: TOX21_p53_BLA_p5_ratio: Tox21 HCT-116 p53 Agonism Beta-lactamase Assay, Ratio, Phase 5 (AID 2283599)
Procedure, shortened: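 Beta-lactamase reporter ratio (blue 460 nm over green 530 nm, 405 nm excitation) after 2 h CCF4-AM loading, in HCT-116 cells exposed 16 h at 37 C to compounds pinned at 217-fold dilution. Increases relative to DMSO baseline scored.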

[4] = molecular target: Cellular tumor antigen p53 (Homo sapiens) (UniProt P04637); experiment: TOX21_p53_BLA_p4_ratio: Tox21 HCT-116 p53 Agonism Beta-lactamase Assay, Ratio, Phase 4 (AID 2283601)
Procedure, shortened: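 Signal is the blue/green (460nm/530nm) ratio of cleaved versus uncleaved CCF4-AM substrate, read after 2 h substrate loading. Cells were HCT116 carrying the p53-responsive beta-lactamase reporter, dosed 16 h at 37C, 5% CO2; CellTiter-Glo measured in parallel.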

[5] = TOX21_p53_BLA_p4_viability: Viability Assessment in the Tox21 HCT-116 p53 Agonism Beta-lactamase Assay, Phase 4 (AID 2283597);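 also: hits lower the luminescence signal meaning cytotoxicity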
Procedure, shortened: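 Compound exposure of HCT116 cells lasts 16 h at 37C, 5% CO2, with DMSO stocks diluted 217-fold. Cellular ATP is then quantified by CellTiter-Glo luminescence after 30 min at room temperature.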

[6] = UKN5_HCS_SBAD2_cell_viability: Viability Assessment in the University of Konstanz (UKN) Leist Lab Neurite Outgrowth Assay in human iPSC-derived immature Dorsal Root Ganglia Neurons (UKN5) (AID 2284056; active = hit-call score of the fitted dose curve at least 0.9, where 1 is the maximum; inactive = score below 0.9)
Procedure, shortened: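 iPSC-derived immature peripheral neurons (SBAD2) seeded on Matrigel with CHIR99021, SU5402 and DAPT, dosed 1 h later for 24 h. Viability from Hoechst H-33342 and calcein-AM live staining, high-content imaging; bidirectional fit versus DMSO.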

[7] = UKN5_HCS_SBAD2_neurite_outgrowth: University of Konstanz (UKN) Leist Lab Neurite Outgrowth Assay in human iPSC-derived immature Dorsal Root Ganglia Neurons (UKN5) (AID 2284070; active = hit-call score of the fitted dose curve at least 0.9, where 1 is the maximum; inactive = score below 0.9); settings: actives raise or lower the signal
Procedure, shortened: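 SBAD2 iPSC-derived immature peripheral neurons on Matrigel, 100.000 cells/cm2, medium with CHIR99021 (1.5 uM), SU5402 (5 uM), DAPT (5 uM); compound added 1 h post-seeding for 24 h. Calcein-AM neurite area by high-content imaging; Hoechst H-33342 viability; bidirectional fit vs DMSO.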

[8] = UKN2_HCS_IMR90_neural_migration: University of Konstanz (UKN) Leist Lab Neural Crest Cell Migration Assay in human induced IMR90 Pluripotent Stem Cells (UKN2) (AID 2284204; active = hit-call score of the fitted dose curve at least 0.9, where 1 is the maximum; inactive = score below 0.9); settings: actives raise or lower the signal
Procedure, shortened: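 Migration of human IMR90-derived neural crest cells into a stopper-defined gap is imaged after 24 h chemical treatment. Activity is fitted bidirectionally relative to DMSO.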

[9] = UKN4_HCS_LUHMES_neurite_outgrowth: University of Konstanz (UKN) Leist Lab Neurite Outgrowth Assay in human LUHMES cells (UKN4) (AID 2284206; active = hit-call score of the fitted dose curve at least 0.9, where 1 is the maximum; inactive = score below 0.9); settings: actives raise or lower the signal
Procedure, shortened: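 Human LUHMES neuronal precursors, differentiated 2 days then replated without cAMP and GDNF, exposed to compounds for 24 h. Neurite area imaged by high-content microscopy after calcein-AM live staining; Hoechst H-33342 for viability; bidirectional fit versus DMSO.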

[10] = UKN4_HCS_LUHMES_cell_viability: Viability Assessment in the University of Konstanz (UKN) Leist Lab Neurite Outgrowth Assay in human LUHMES cells (UKN4) (AID 2284232; active = hit-call score of the fitted dose curve at least 0.9, where 1 is the maximum; inactive = score below 0.9)
Procedure, shortened: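 LUHMES precursors differentiated 2 days, replated at 30000 cells/well without cAMP/GDNF, then compound-treated 24 h. Viability from Hoechst H-33342 and calcein-AM live staining (30 min) by high-content fluorescence imaging; bidirectional fit versus DMSO.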

[11] = UKN2_HCS_IMR90_cell_viability: Viability Assessment in the University of Konstanz (UKN) Leist Lab Neural Crest Cell Migration Assay in human induced IMR90 Pluripotent Stem Cells (UKN2) (AID 2284233; active = hit-call score of the fitted dose curve at least 0.9, where 1 is the maximum; inactive = score below 0.9;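 also: viability of neural crest cells differentiated from IMR90 iPSC measured by calcein-AM fluorescence imaging; cells exposed to compound for 24 h after a 24 h migration phase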)
Procedure, shortened: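 Human IMR90-derived neural crest cells were allowed to migrate for 24 h into a cell-free zone, then exposed to test chemicals for 24 h. Calcein-AM and Hoechst staining with high-content imaging gave viability, analysed against DMSO baseline.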

[12] = TOX21_p53_BLA_p5_viability: Viability Assessment in the Tox21 HCT-116 p53 Agonism Beta-lactamase Assay, Phase 5 (AID 2283600)
Procedure, shortened: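 Counter-readout for cytotoxicity: ATP-dependent luminescence from CellTiter-Glo, read in the beta-lactamase wells after 30 min at RT, following a 16 h compound exposure at 37C.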

[13] = CCTE_Harrill_HTTr_Apoptosis_MCF7: CCTE's 6-hour Apoptosis Assessment for the High-Throughput Transcriptomics (HTTr) Platform, in MCF-7 cells cultured in DMEM + 10% fetal bovine serum, Harrill Lab (AID 2284011; active = hit-call score of the fitted dose curve at least 0.9, where 1 is the maximum; inactive = score below 0.9)
Procedure, shortened: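 Cells are dosed with test chemicals at eight concentrations and imaged 6 hours later for caspase-3/7 activity using a green fluorogenic detection reagent. Activity is fitted in both directions against DMSO controls.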

[14] = CCTE_Harrill_HTTr_CellCount_MCF7: CCTE's Cell Proliferation Assessment for the High-Throughput Transcriptomics (HTTr) Platform, Harrill Lab (AID 2284012);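 also: cells exposed to compound for six hours; intended direction is loss of nuclei count meaning fewer cells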
Procedure, shortened: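 MCF7 cells exposed 6 hours to an eight-point dilution series; Hoechst-stained nuclei counted by high-content imaging. Bidirectional curve fitting against DMSO baseline.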

[15] = TOX21_TRB_BLA_Agonist_Followup_viability: Viability Assessment in the Tox21 Thyroid Hormone Receptor beta Agonism Beta-lactamase (BLA) Follow-Up Assay (AID 2283956)
Procedure, shortened: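 TRb-bla HEK293T cells (GAL4-DBD/human TRb LBD) in 2% charcoal-stripped FBS medium were exposed 18 h at 37C to 11 concentrations in triplicate. CellTiter-Glo ATP luminescence was read after 30 min at room temperature, with bidirectional fitting against DMSO.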

[16] = molecular target: Retinoic acid receptor RXR-alpha (Homo sapiens) (UniProt P19793); experiment: TOX21_TR_RXR_BLA_Agonist_Followup_ratio: Tox21 Thyroid Hormone Receptor beta Retinoid X Receptor alpha (RXRa) Agonism Beta-lactamase (BLA) Follow-Up Assay, Ratio (AID 2283968)
Procedure, shortened: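 RXRa-UAS-bla HEK293T cells, 5 h attachment at 37C/5% CO2, then 11 concentrations in triplicate for 16 h; 9-cis retinoic acid positive control. FRET-B/GCCF4-AM substrate 2 h at room temperature; 460:530 nm ratio, fitted for gain versus DMSO.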

[17] = TOX21_TR_RXR_BLA_Agonist_Followup_viability: Viability Assessment in the Tox21 Thyroid Hormone Receptor beta Retinoid X Receptor alpha (RXRa) Agonism Beta-lactamase (BLA) Follow-Up Assay (AID 2283970)
Procedure, shortened: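 RXRa-UAS-bla HEK293T cells, 2,500/well in phenol red-free DMEM with 2% charcoal-stripped FBS, dosed for 16 h at 37C. Viability measured by CellTiter-Glo ATP luminescence; fitted bidirectionally against DMSO baseline, loss of signal indicating cytotoxicity.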

Measured: AC50

Sequence of Cellular tumor antigen p53 (Homo sapiens) (P04637 whole entry, looked up): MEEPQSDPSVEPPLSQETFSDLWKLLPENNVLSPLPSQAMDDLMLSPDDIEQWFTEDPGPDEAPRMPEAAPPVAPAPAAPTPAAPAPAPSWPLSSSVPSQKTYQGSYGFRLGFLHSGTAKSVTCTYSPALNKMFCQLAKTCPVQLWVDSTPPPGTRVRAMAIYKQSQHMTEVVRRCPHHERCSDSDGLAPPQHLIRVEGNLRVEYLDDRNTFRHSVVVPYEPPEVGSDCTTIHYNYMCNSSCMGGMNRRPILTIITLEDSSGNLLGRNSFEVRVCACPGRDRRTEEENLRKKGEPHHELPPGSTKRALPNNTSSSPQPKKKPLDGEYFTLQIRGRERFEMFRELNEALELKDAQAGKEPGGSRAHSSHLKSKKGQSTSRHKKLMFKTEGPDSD
Sequence of Retinoic acid receptor RXR-alpha (Homo sapiens) (P19793 whole entry, looked up): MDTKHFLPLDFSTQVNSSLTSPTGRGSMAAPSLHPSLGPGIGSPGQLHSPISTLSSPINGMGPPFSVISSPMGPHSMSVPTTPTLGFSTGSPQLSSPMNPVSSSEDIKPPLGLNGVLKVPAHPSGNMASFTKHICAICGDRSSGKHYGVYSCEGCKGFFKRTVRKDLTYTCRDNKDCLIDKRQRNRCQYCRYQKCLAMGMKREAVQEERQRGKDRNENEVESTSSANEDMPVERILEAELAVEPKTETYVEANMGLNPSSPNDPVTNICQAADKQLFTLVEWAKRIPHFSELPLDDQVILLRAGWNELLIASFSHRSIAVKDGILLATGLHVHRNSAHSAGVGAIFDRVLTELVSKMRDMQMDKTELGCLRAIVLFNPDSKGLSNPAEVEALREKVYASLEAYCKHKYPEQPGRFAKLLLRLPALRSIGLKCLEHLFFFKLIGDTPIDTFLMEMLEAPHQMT

CCCC[N+]1(C)CCCC1
inactive: [1] | [2] | [3] | [4]

CNC(C)Cc1ccc2c(c1)OCO2 (centres undefined)
not listed: [4] | [12] | [13] | [14] | [15] | [16] | [17]
inactive: all other assays above

CCN
inactive: [1] | [2] | [3] | [4]

C=CCC1([C@H](C)CCC)C(=O)NC(=O)NC1=O
inactive: [1] | [2] | [3] | [12] | [4]

CCCC[N+]1(C)CCCC1 (tested in a mixture with another compound)
inactive: [1] | [2] | [3]
active: [4] 86.9 µM

COc1ccc(C(=O)c2c(C)n(CCN3CCOCC3)c3ccccc23)cc1
inactive: [1] | [2] | [3] | [4]

Cc1ccc2cc(C)ccc2c1
inactive: [1] | [2] | [3] | [12] | [4] | [13] | [14]

O=C1C=C2C=C[C@@H]3C[C@@]2(O1)[C@H]1CCCCN31
inactive: [1] | [2] | [3] | [12]

Cc1c(N)nc([C@H](CC(N)=O)NC[C@H](N)C(N)=O)nc1C(=O)N[C@H](C(=O)N[C@H](C)[C@@H](O)[C@H](C)C(=O)N[C@H](C(=O)NCCc1nc(-c2nc(C(=O)NCCC[S+](C)C)cs2)cs1)[C@@H](C)O)[C@@H](O[C@@H]1O[C@@H](CO)[C@@H](O)[C@H](O)[C@@H]1O[C@H]1O[C@H](CO)[C@@H](O)[C@H](OC(N)=O)[C@@H]1O)c1cnc[nH]1
active: [1] 195 nM and 1.16 µM | [2] 98.3 nM and 922 nM | [3] 86.5 nM and 808 nM | [4] 219 nM and 730 nM

CCS(=O)(=O)C(C)(C)S(=O)(=O)CC
inactive: [1] | [2] | [3] | [4]

NCC1(CC(=O)O)CCCCC1
inactive: [1] | [2] | [3] | [4]

CCCC[n+]1cccc(C)c1
inactive: [1] | [2] | [3] | [4]

COc1ccc(C(CN(C)C)C2(O)CCCCC2)cc1 (centres undefined)
inactive: [1] | [2] | [3] | [12] | [4]

CCC(N)Cc1c[nH]c2ccccc12 (centres undefined)
inactive: [1] | [2] | [3] | [4]

O=C(Cl)C(Cl)Cl
inactive: [1] | [2] | [3] | [12] | [4]

O=C1NCN(c2ccccc2)C12CCN(CCCOc1ccc(F)cc1)CC2
inactive: [1] | [2] | [5] | [12] | [4]

N[C@@H](Cc1ccc(Oc2cc(I)c(O)c(I)c2)c(I)c1)C(=O)O
inactive: [1] | [2] | [5] | [3] | [4] | [15] | [16] | [17]

C[N+]1(C)[C@@H]2CC[C@H]1CC(OC(=O)C(CO)c1ccccc1)C2 (some centres undefined)
inactive: [1] | [2] | [3] | [4]
